In PubChem BioAssay (NCI):
This is part of a sample that, as a whole, favours compounds with a hit. Of some 79,000 tested, about 15% had one in any assay. A number with no mark means an inactive call. The source made the active and inactive calls. Cut-off read from the data, not from the text of the source: active = growth inhibition above about 70%; inactive = the rest.

Key:
[1] = NCI Yeast Anticancer Drug Screen. Data for the rad52 strain (AID 147);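 note: 0% = growth of vehicle-treated control cultures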; conditions: S. cerevisiae rad52 mutant growth inhibition, stronger effect = higher value
Summary of the method: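 Genetically altered yeast (DNA damage repair defect) treated with compound; inhibition calculated relative to vehicle.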

[2] = NCI Yeast Anticancer Drug Screen. Data for the wt1 strain (AID 149);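 note: 0% = growth of vehicle-treated wt1 cultures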; conditions: S. cerevisiae wt1 strain (SPY 50644) growth inhibition, stronger effect = higher value
Summary of the method: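 Vehicle-normalised growth inhibition; strain wt1; compound exposure.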

[3] = NCI Yeast Anticancer Drug Screen. Data for the rad50EPP+ strain (AID 151);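 note: 0% = growth of vehicle-treated control cultures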; conditions: S. cerevisiae rad50 mutant strain, stronger effect = higher value
Summary of the method: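 Strain rad50EPP+; compound exposure; % growth inhibition vs vehicle.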

[4] = NCI Yeast Anticancer Drug Screen. Data for the mgt1 strain (AID 153); conditions: S. cerevisiae mgt1 mutant growth inhibition, stronger effect = higher value
Summary of the method: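 Read-out: yeast growth inhibition vs vehicle control. Strain mgt1, drawn from a panel altered in DNA damage repair or cell cycle control.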

[5] = NCI Yeast Anticancer Drug Screen. Data for the rad50 strain (AID 155);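 note: 0% = growth of vehicle-only cultures of the same strain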; conditions: S. cerevisiae rad50 strain growth inhibition, stronger effect = higher value
Summary of the method: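 A DNA repair-deficient yeast mutant serves as the test organism; compound-induced growth inhibition is calculated against vehicle-treated cells.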

[6] = NCI Yeast Anticancer Drug Screen. Data for the mec2-1 strain (AID 157); conditions: S. cerevisiae mec2-1 strain, stronger effect = higher value
Summary of the method: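 Cells of the genetically defined mec2-1 yeast strain are incubated with test compound. Inhibition of growth is calculated against vehicle-treated controls.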

[7] = NCI Yeast Anticancer Drug Screen. Data for the rad14 strain (AID 159);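 note: 0% = growth of vehicle-treated control cultures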; conditions: S. cerevisiae rad14 strain growth inhibition, stronger effect = higher value
Summary of the method: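 Vehicle-treated cultures served as the baseline for growth inhibition of a DNA repair-mutant yeast strain exposed to each compound.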

[8] = NCI Yeast Anticancer Drug Screen. Data for the sgs1 mgt1 strain (AID 161);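 note: 0% = growth of cultures given vehicle only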; conditions: S. cerevisiae sgs1 mgt1 strain, stronger effect = higher value
Summary of the method: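 Mutant yeast exposed to compound; growth scored against vehicle-only wells.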

[9] = NCI Yeast Anticancer Drug Screen. Data for the CLN2oe strain (AID 163);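 note: 0% = growth of vehicle-only control cultures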; conditions: S. cerevisiae CLN2oe strain, stronger effect = higher value
Summary of the method: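 Strain altered in cell-cycle control, incubated with compound; growth compared to solvent-treated controls.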

[10] = NCI Yeast Anticancer Drug Screen. Data for the cln2 rad14 strain (AID 165);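 note: 0% = growth equal to vehicle treated cultures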; conditions: S. cerevisiae cln2 rad14 strain, stronger effect = higher value
Summary of the method: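 The screen exposed genetically defined yeast (cln2 rad14) to test compounds and scored growth inhibition relative to vehicle-treated controls.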

[11] = NCI Yeast Anticancer Drug Screen. Data for the bub3 strain (AID 167); conditions: S. cerevisiae bub3 mutant strain, stronger effect = higher value
Summary of the method: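 Inhibition values come from growth of compound-treated mutant yeast normalised to vehicle-treated controls.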

[12] = NCI Yeast Anticancer Drug Screen. Data for the wt2 strain (AID 169);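 note: 0% = growth of vehicle-treated yeast cultures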; conditions: S. cerevisiae wt2 strain growth inhibition, stronger effect = higher value
Summary of the method: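 Steps: yeast strain treated with compound; growth recorded; inhibition calculated relative to cultures given vehicle alone.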

[13] = NCI Yeast Anticancer Drug Screen. Data for the mlh1 strain (AID 171);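 note: 0% = growth of vehicle-treated control cultures of the same strain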; conditions: S. cerevisiae mlh1 strain growth inhibition, stronger effect = higher value
Summary of the method: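 Yeast screen: mutant strain plus compound, growth scored against vehicle control wells.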

[14] = NCI Yeast Anticancer Drug Screen. Data for the sgs1 strain (AID 173);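 note: 0% = growth of vehicle-only control cultures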; conditions: S. cerevisiae sgs1 mutant, stronger effect = higher value
Summary of the method: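 Inhibition of yeast growth served as the measure. The mutant strain was treated with each compound, and growth was normalised to cultures receiving vehicle alone.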

[15] = NCI Yeast Anticancer Drug Screen. Data for the mlh1 rad18 strain (AID 175); conditions: S. cerevisiae mlh1 rad18 strain growth inhibition, stronger effect = higher value
Summary of the method: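 Compound-treated yeast growth, normalised to vehicle controls. Strain bears defined DNA repair mutations.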

[16] = NCI Yeast Anticancer Drug Screen. Data for the rad18 strain (AID 177); conditions: S. cerevisiae rad18 mutant growth inhibition, stronger effect = higher value
Summary of the method: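 Inhibition values reflect reduced yeast growth compared with vehicle-treated controls, using a strain engineered with a DNA damage repair defect.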

[17] = at 5.0 µM (retest, dose inferred, filed as 0.5)
[18] = at 50.0 µM (retest, dose inferred, filed as 5.0)

SMILES: COc1cc2c(cc1OC)[C@@H](Nc1ccc(C#N)cc1)C1COC(=O)[C@@H]1C2c1cc(OC)c(O)c(OC)c1 (stereo partly drawn)
- growth inhibition ([1]; at 1.2 µM): 14%
- growth inhibition ([1]; at 3.7 µM): 52%
- growth inhibition ([1]; at 11.0 µM): 81% (active)
- growth inhibition ([1]; at 33.0 µM): 91% (active)
- growth inhibition ([1]; at 100.0 µM): 93% (active)
- growth inhibition ([2]; at 1.2 µM): -34%
- growth inhibition ([2]; at 3.7 µM): -33%
- growth inhibition ([2]; at 11.0 µM): -9%
- growth inhibition ([2]; at 33.0 µM): 6%
- growth inhibition ([2]; at 100.0 µM): 79% (active)
- growth inhibition ([3]; at 1.2 µM): -15%
- growth inhibition ([3]; at 3.7 µM): -11%
- growth inhibition ([3]; at 11.0 µM): -1%
- growth inhibition ([3]; at 33.0 µM): 6%
- growth inhibition ([3]; at 100.0 µM): 20%
- growth inhibition ([4]; at 1.2 µM): -17%
- growth inhibition ([4]; at 3.7 µM): -19%
- growth inhibition ([4]; at 11.0 µM): 12%
- growth inhibition ([4]; at 33.0 µM): 20%
- growth inhibition ([4]; at 100.0 µM): 83% (active)
- growth inhibition ([5]; at 1.2 µM): 24%
- growth inhibition ([5]; at 3.7 µM): 70% (active)
- growth inhibition [5, 17]: 88% (active)
- growth inhibition ([5]; at 11.0 µM): 90% (active)
- growth inhibition ([5]; at 33.0 µM): 93% (active)
- growth inhibition [5, 18]: 97% (active)
- growth inhibition ([5]; at 50.0 µM): 88% (active)
- growth inhibition ([5]; at 100.0 µM): 95% (active)
- growth inhibition ([6]; at 1.2 µM): -22%
- growth inhibition ([6]; at 3.7 µM): 5%
- growth inhibition [6, 17]: 11%
- growth inhibition ([6]; at 11.0 µM): 15%
- growth inhibition ([6]; at 33.0 µM): 70% (active)
- growth inhibition [6, 18]: 98% (active)
- growth inhibition ([6]; at 50.0 µM): 91.5% (active)
- growth inhibition ([6]; at 100.0 µM): 91% (active)
- growth inhibition ([7]; at 1.2 µM): -12%
- growth inhibition ([7]; at 3.7 µM): -8%
- growth inhibition ([7]; at 11.0 µM): 0%
- growth inhibition ([7]; at 33.0 µM): 22%
- growth inhibition ([7]; at 100.0 µM): 81% (active)
- growth inhibition [8, 17]: 17%
- growth inhibition [8, 18]: 96% (active)
- growth inhibition ([8]; at 50.0 µM): 88% (active)
- growth inhibition ([9]; at 1.2 µM): -5%
- growth inhibition ([9]; at 3.7 µM): 19%
- growth inhibition ([9]; at 11.0 µM): 11%
- growth inhibition ([9]; at 33.0 µM): 38%
- growth inhibition ([9]; at 100.0 µM): 84% (active)
- growth inhibition [10, 17]: 7%
- growth inhibition [10, 18]: 91% (active)
- growth inhibition ([10]; at 50.0 µM): 82% (active)
- growth inhibition ([11]; at 1.2 µM): -32%
- growth inhibition ([11]; at 3.7 µM): -13%
- growth inhibition [11, 17]: -54%
- growth inhibition ([11]; at 11.0 µM): -22%
- growth inhibition ([11]; at 33.0 µM): 15%
- growth inhibition [11, 18]: 95% (active)
- growth inhibition ([11]; at 50.0 µM): 89.2% (active)
- growth inhibition ([11]; at 100.0 µM): 78% (active)
- growth inhibition ([12]; at 1.2 µM): 6%
- growth inhibition ([12]; at 3.7 µM): 17%
- growth inhibition ([12]; at 11.0 µM): 46%
- growth inhibition ([12]; at 33.0 µM): 90% (active)
- growth inhibition ([12]; at 100.0 µM): 93% (active)
- growth inhibition ([13]; at 1.2 µM): -3%
- growth inhibition ([13]; at 3.7 µM): 9%
- growth inhibition ([13]; at 11.0 µM): 16%
- growth inhibition ([13]; at 33.0 µM): 33%
- growth inhibition ([13]; at 100.0 µM): 81% (active)
- growth inhibition ([14]; at 1.2 µM): -20%
- growth inhibition ([14]; at 3.7 µM): -14%
- growth inhibition ([14]; at 11.0 µM): -2%
- growth inhibition ([14]; at 33.0 µM): 39%
- growth inhibition ([14]; at 100.0 µM): 85% (active)
- growth inhibition [15, 17]: 9%
- growth inhibition [15, 18]: 94% (active)
- growth inhibition ([15]; at 50.0 µM): 86.7% (active)
- growth inhibition ([16]; at 1.2 µM): -30%
- growth inhibition ([16]; at 3.7 µM): -8%
- growth inhibition ([16]; at 11.0 µM): -5%
- growth inhibition ([16]; at 33.0 µM): 13%
- growth inhibition ([16]; at 100.0 µM): 84% (active)

SMILES: COC(=O)C(=O)c1c(-c2ccc(Cl)c(Cl)c2)[nH]c2[nH]n(-c3ccccc3)c(=O)c2c1=O
- growth inhibition ([1]; at 1.2 µM): -2%
- growth inhibition ([1]; at 3.7 µM): -5%
- growth inhibition ([1]; at 11.0 µM): 37%
- growth inhibition ([1]; at 33.0 µM): 55%
- growth inhibition ([1]; at 100.0 µM): 61%
- growth inhibition ([2]; at 1.2 µM): -1%
- growth inhibition ([2]; at 3.7 µM): -3%
- growth inhibition ([2]; at 11.0 µM): 24%
- growth inhibition ([2]; at 33.0 µM): 54%
- growth inhibition ([2]; at 100.0 µM): 55%
- growth inhibition ([3]; at 1.2 µM): 2%
- growth inhibition ([3]; at 3.7 µM): 0%
- growth inhibition ([3]; at 11.0 µM): 24%
- growth inhibition ([3]; at 33.0 µM): 56%
- growth inhibition ([3]; at 100.0 µM): 76% (active)
- growth inhibition ([4]; at 1.2 µM): -2%
- growth inhibition ([4]; at 3.7 µM): -2%
- growth inhibition ([4]; at 11.0 µM): 44%
- growth inhibition ([4]; at 33.0 µM): 68%
- growth inhibition ([4]; at 100.0 µM): 68%
- growth inhibition ([5]; at 1.2 µM): 0%
- growth inhibition ([5]; at 3.7 µM): 27%
- growth inhibition [5, 17]: -5%
- growth inhibition ([5]; at 11.0 µM): 22%
- growth inhibition ([5]; at 33.0 µM): 40%
- growth inhibition [5, 18]: 85% (active)
- growth inhibition ([5]; at 50.0 µM): 93.1% (active)
- growth inhibition ([5]; at 100.0 µM): 65%
- growth inhibition ([6]; at 1.2 µM): -2%
- growth inhibition ([6]; at 3.7 µM): -7%
- growth inhibition [6, 17]: -7%
- growth inhibition ([6]; at 11.0 µM): 40%
- growth inhibition ([6]; at 33.0 µM): 57%
- growth inhibition [6, 18]: 9%
- growth inhibition ([6]; at 50.0 µM): 82.8% (active)
- growth inhibition ([6]; at 100.0 µM): 63%
- growth inhibition ([7]; at 1.2 µM): -1%
- growth inhibition ([7]; at 3.7 µM): -1%
- growth inhibition ([7]; at 11.0 µM): 46%
- growth inhibition ([7]; at 33.0 µM): 62%
- growth inhibition ([7]; at 100.0 µM): 61%
- growth inhibition [8, 17]: -3%
- growth inhibition [8, 18]: 83% (active)
- growth inhibition ([8]; at 50.0 µM): 43%
- growth inhibition ([9]; at 1.2 µM): -6%
- growth inhibition ([9]; at 3.7 µM): -13%
- growth inhibition ([9]; at 11.0 µM): 64%
- growth inhibition ([9]; at 33.0 µM): 64%
- growth inhibition ([9]; at 100.0 µM): 58%
- growth inhibition [10, 17]: -11%
- growth inhibition [10, 18]: 81% (active)
- growth inhibition ([10]; at 50.0 µM): 87.5% (active)
- growth inhibition ([11]; at 1.2 µM): -3%
- growth inhibition ([11]; at 3.7 µM): -2%
- growth inhibition [11, 17]: -38%
- growth inhibition ([11]; at 11.0 µM): 51%
- growth inhibition ([11]; at 33.0 µM): 54%
- growth inhibition [11, 18]: 84% (active)
- growth inhibition ([11]; at 50.0 µM): 82.5% (active)
- growth inhibition ([11]; at 100.0 µM): 55%
